PubChem BioAssay (EPA / NIEHS)
Results filed as inconclusive are left out. The source made the active and inactive calls. How the source made its calls, unless noted: active means hit-call score of the fitted dose curve at least 0.9, where 1 is the maximum; inconclusive means response in the unintended direction; inactive means score below 0.9.

How the values were obtained:
[1] = ATG_TAL_CIS: Attagene CIS-FACTORIAL HepG2 Assay for human TAL Basal Promoter (AID 2282966; active means hit-call score of the fitted dose curve at least 0.9, where 1 is the maximum; inactive means score below 0.9;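 further: background control endpoint measuring basal TAL promoter reporter mRNA not a specific factor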); conditions: HepG2 Attagene cis-factorial TAL promoter reporter; actives raise or lower the signal
Outline: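 Basal-promoter background-control endpoint from a multiplexed HepG2 reporter panel. Cells were exposed 24 h, then reporter mRNA was read by RT-PCR/CE fluorescence and fitted in both directions relative to DMSO.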

[2] = ATG_TGFb_CIS: Attagene CIS-FACTORIAL HepG2 Assay for human Transforming Growth Factor (TGF) (AID 2282967; active means hit-call score of the fitted dose curve at least 0.9, where 1 is the maximum; inactive means score below 0.9); conditions: HepG2 Attagene CIS TGFb reporter, mRNA transcription; actives raise or lower the signal
Outline: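 Cells were dosed for 24 hours, after which total RNA was reverse-transcribed and reporter sequences amplified, labeled and sized by capillary electrophoresis. Activity was fitted in both directions against DMSO.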

[3] = ATG_VDRE_CIS: Attagene CIS-FACTORIAL HepG2 Assay for human Vitamin D Receptor Element (VDRE) (AID 2282968; active means hit-call score of the fitted dose curve at least 0.9, where 1 is the maximum; inactive means score below 0.9); conditions: HepG2 VDRE cis-reporter transcription, actives raise or lower the signal
Outline: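 Measures endogenous factor activity through cis-element-driven reporter transcripts in transiently transfected HepG2. Cells are treated 24 h; reporter mRNA is quantified by RT-PCR and capillary electrophoresis; fitting is bidirectional.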

[4] = target: Nuclear receptor subfamily 1 group I member 3 (Homo sapiens) (UniProt Q14994); assay: ATG_CAR_TRANS: Attagene TRANS-FACTORIAL HepG2 Assay for human Constitutive Androstane Receptor (CAR) (AID 2282969); conditions: HepG2 Attagene TRANS-FACTORIAL CAR reporter;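 further: activators raise reporter mRNA above DMSO so AC50 marks induction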
Outline: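 Signal is reporter mRNA induction relative to DMSO, measured 24 h after dosing by RT-PCR with fluorescent primer extension and capillary electrophoresis. Human HepG2 liver cells carried transiently transfected chimeric NR-Gal4/GAL4-UAS reporter constructs.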

[5] = target: Estrogen receptor (Homo sapiens) (UniProt P03372); assay: ATG_ERa_TRANS: Attagene TRANS-FACTORIAL HepG2 Assay for human Estrogen Receptor alpha (ERa) (AID 2282970); conditions: HepG2 Attagene TRANS ERa GAL4 reporter, mRNA
Sequence of Estrogen receptor (Homo sapiens) (P03372 whole entry, looked up, the tested form may be a part): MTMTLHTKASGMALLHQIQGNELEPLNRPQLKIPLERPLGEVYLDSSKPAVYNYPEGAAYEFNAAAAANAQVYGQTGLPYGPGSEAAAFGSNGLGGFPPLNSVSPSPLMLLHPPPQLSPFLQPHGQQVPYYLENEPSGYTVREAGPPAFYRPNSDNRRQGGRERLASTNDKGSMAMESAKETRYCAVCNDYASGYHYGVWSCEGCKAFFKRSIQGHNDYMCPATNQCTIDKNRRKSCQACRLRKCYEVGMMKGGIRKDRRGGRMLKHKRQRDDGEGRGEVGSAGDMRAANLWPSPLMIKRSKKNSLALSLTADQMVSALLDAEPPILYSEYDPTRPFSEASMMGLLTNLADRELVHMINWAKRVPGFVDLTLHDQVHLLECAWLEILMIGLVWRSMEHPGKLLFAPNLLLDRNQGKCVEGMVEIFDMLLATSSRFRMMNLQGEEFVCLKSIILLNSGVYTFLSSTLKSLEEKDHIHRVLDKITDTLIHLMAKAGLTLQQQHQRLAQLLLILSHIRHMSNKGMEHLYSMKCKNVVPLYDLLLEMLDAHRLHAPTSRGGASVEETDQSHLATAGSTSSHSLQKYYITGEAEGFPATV
Outline: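 Gal4-fusion ERa transactivation, measured as reporter transcript level in transiently transfected HepG2 cells. Exposure 24 h; RT-PCR plus capillary electrophoresis with fluorescence detection.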

[6] = target: Steroid hormone receptor ERR1 (Homo sapiens) (UniProt P11474); assay: ATG_ERRa_TRANS: Attagene TRANS-FACTORIAL HepG2 Assay for human Estrogen-Related Receptor alpha (ERRa) (AID 2282971); conditions: HepG2 Attagene TRANS reporter, ERRa transactivation
Sequence of Steroid hormone receptor ERR1 (Homo sapiens) (P11474 whole entry, looked up, the tested form may be a part): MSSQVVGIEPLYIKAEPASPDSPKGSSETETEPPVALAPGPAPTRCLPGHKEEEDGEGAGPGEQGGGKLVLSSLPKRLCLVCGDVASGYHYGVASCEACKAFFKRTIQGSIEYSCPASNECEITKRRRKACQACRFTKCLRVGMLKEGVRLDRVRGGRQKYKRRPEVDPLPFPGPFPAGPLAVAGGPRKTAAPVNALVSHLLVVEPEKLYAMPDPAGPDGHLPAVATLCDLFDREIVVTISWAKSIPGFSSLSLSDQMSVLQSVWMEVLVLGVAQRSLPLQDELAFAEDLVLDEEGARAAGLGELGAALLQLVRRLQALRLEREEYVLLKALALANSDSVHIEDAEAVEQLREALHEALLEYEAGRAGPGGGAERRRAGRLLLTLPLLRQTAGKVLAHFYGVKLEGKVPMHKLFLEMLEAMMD
Outline: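 HepG2 cells transiently transfected with GAL4-UAS reporter units and chimeric NR-Gal4 constructs; after 24 hour compound incubation, reporter mRNA quantified by RT-PCR, fluorescent labelling and capillary electrophoresis, gain of signal versus DMSO.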

[7] = target: X-box-binding protein 1 (Homo sapiens) (UniProt P17861); assay: ATG_Xbp1_CIS: Attagene CIS-FACTORIAL HepG2 Assay for human X-box Binding Protein 1 (XBP1) (AID 2282972; active means hit-call score of the fitted dose curve at least 0.9, where 1 is the maximum; inactive means score below 0.9); conditions: HepG2 XBP1 cis-element reporter, Attagene multiplex; actives raise or lower the signal
Sequence of X-box-binding protein 1 (Homo sapiens) (P17861 whole entry, looked up): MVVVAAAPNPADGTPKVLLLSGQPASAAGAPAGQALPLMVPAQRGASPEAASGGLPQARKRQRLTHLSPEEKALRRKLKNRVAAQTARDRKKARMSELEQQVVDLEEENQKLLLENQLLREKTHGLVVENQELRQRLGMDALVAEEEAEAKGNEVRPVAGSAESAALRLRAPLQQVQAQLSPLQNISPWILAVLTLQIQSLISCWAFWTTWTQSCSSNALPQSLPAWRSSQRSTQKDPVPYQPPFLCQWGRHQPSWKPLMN
Outline: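 Multiplexed cis-reporter readout in transfected HepG2 liver cells. Exposure lasted 24 hours. Activity in either direction was fitted against DMSO as negative control and baseline.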

[8] = ATG_GAL4_TRANS: Attagene TRANS-FACTORIAL HepG2 Assay for GAL4 (Internal Marker) (AID 2282976); conditions: HepG2 Attagene TRANS GAL4 internal marker reporter
Outline: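 Background-control readout: GAL4-UAS reporter transcript in transiently transfected HepG2 cells after 24 h compound exposure. Measured by RT-PCR, 6-FAM primer extension, HpaI digest and capillary electrophoresis; gain-of-signal fit versus DMSO.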

[9] = target: Bile acid receptor (Homo sapiens) (UniProt Q96RI1); assay: ATG_FXR_TRANS: Attagene TRANS-FACTORIAL HepG2 Assay for Farnesoid X Receptor (FXR) (AID 2282979); conditions: HepG2 Attagene TRANS FXR-GAL4 reporter transcription;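 further: hits raise reporter mRNA above DMSO so AC50 marks FXR activation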
Sequence of Bile acid receptor (Homo sapiens) (Q96RI1 whole entry, looked up, the tested form may be a part): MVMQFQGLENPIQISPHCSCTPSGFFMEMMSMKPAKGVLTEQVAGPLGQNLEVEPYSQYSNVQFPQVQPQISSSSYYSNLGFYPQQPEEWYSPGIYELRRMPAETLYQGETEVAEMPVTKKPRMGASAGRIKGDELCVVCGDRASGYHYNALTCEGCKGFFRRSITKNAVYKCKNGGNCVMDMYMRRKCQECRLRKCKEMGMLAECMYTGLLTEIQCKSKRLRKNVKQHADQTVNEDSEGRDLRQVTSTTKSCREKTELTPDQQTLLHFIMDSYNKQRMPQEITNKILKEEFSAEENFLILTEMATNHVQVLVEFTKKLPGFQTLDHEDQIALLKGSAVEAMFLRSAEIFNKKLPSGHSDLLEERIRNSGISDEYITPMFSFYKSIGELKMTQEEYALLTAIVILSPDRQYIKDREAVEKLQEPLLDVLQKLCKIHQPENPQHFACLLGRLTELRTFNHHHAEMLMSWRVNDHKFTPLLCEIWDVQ
Outline: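 HepG2 cells were transiently transfected with GAL4-UAS reporters driven by chimeric NR-Gal4 proteins and dosed for 24 h. Reporter mRNA was quantified by RT-PCR, fluorescent labelling, HpaI digestion and capillary electrophoresis, with gain of signal scored versus DMSO.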

[10] = ATG_M_32_TRANS: Attagene TRANS-FACTORIAL HepG2 Assay for M32 Transcription Factor (Internal Marker) (AID 2282984); conditions: HepG2 Attagene TRANS M32 internal marker reporter
Outline: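 Cell-based TRANS-format assay in HepG2: exogenous chimeric GAL4 reporter units transiently expressed, compounds applied 24 h. Reporter mRNA detected by RT-PCR plus capillary electrophoresis; this readout is an internal background marker.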

[11] = target: Nuclear receptor subfamily 4 group A member 2 (Homo sapiens) (UniProt P43354); assay: ATG_NURR1_TRANS: Attagene TRANS-FACTORIAL HepG2 Assay for human Nuclear Receptor Related Protein 1 (NURR1) (AID 2282985); conditions: HepG2 Attagene TRANS reporter, mRNA readout
Sequence of Nuclear receptor subfamily 4 group A member 2 (Homo sapiens) (P43354 whole entry, looked up, the tested form may be a part): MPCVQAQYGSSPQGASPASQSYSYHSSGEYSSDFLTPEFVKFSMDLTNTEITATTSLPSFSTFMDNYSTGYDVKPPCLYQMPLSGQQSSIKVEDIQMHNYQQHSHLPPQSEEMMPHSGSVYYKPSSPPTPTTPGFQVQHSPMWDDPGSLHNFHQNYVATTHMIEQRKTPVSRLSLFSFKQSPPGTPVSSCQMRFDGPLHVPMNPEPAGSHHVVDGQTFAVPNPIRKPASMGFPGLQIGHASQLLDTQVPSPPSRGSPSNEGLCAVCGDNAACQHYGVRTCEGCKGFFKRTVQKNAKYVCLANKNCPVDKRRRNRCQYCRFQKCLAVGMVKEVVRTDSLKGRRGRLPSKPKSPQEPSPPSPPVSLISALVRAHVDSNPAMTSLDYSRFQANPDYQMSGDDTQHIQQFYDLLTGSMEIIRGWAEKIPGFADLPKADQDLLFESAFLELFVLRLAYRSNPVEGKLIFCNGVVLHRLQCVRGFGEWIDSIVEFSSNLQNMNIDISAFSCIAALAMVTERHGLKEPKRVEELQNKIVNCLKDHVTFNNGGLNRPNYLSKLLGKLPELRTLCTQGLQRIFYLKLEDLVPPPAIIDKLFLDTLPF
Outline: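 Measures transcriptional activation by an exogenous NR-Gal4 chimera in transfected HepG2 liver cells. After 24 h, reporter RNA is reverse-transcribed, amplified and resolved by capillary electrophoresis; DMSO defines baseline.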

[12] = target: Transcriptional activator Myb (Homo sapiens) (UniProt P10242); assay: ATG_Myb_CIS: Attagene CIS-FACTORIAL HepG2 Assay for human Myeloblastosis (Myb) Proto-Oncogene Transcription Factor (AID 2282986; active means hit-call score of the fitted dose curve at least 0.9, where 1 is the maximum; inactive means score below 0.9); conditions: HepG2 Attagene CIS-FACTORIAL Myb reporter transcription; actives raise or lower the signal
Sequence of Transcriptional activator Myb (Homo sapiens) (P10242 whole entry, looked up): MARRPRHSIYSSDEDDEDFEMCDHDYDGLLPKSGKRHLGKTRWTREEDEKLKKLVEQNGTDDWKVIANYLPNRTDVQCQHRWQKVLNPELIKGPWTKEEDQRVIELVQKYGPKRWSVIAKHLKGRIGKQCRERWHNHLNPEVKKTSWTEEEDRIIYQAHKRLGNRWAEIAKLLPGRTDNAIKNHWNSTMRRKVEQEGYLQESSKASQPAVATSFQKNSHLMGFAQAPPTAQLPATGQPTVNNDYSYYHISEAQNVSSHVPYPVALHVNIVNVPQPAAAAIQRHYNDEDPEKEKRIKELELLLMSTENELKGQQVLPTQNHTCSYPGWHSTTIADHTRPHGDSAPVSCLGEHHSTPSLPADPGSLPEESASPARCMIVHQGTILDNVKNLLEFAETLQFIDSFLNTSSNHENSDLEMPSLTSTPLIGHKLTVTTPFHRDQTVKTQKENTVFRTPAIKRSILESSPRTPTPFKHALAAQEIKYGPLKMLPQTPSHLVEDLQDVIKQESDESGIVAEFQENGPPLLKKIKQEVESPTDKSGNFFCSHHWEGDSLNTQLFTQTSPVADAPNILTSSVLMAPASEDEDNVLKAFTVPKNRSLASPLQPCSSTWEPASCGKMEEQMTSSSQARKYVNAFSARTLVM
Outline: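 Transiently transfected HepG2 cells, treated 24 h. Reporter mRNA quantified by RT-PCR/capillary electrophoresis; bidirectional fit relative to DMSO.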

[13] = target: Nuclear respiratory factor 1 (Homo sapiens) (UniProt Q16656); assay: ATG_NRF1_CIS: Attagene CIS-FACTORIAL HepG2 Assay for human Nuclear Respiratory Factor 1 (NRF1) Orphan Gene (AID 2282987; active means hit-call score of the fitted dose curve at least 0.9, where 1 is the maximum; inactive means score below 0.9); conditions: HepG2 NRF1 cis-element reporter, Attagene multiplex; actives raise or lower the signal
Sequence of Nuclear respiratory factor 1 (Homo sapiens) (Q16656 whole entry, looked up, the tested form may be a part): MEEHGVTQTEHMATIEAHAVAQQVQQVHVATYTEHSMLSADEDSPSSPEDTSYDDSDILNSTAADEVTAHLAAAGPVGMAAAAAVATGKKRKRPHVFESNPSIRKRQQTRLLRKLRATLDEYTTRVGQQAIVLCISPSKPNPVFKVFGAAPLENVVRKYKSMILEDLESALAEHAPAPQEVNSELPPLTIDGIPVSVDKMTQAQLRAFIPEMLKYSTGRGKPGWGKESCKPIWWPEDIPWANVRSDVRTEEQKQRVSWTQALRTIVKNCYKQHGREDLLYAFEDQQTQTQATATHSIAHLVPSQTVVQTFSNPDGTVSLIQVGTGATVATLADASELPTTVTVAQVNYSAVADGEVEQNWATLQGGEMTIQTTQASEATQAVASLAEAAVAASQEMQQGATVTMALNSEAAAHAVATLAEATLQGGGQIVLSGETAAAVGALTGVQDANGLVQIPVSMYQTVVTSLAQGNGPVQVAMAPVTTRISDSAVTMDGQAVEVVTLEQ
Outline: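 Cells (HepG2, transient MRTU transfection) are exposed to compound for 24 h, then RNA isolated and reporter mRNA amplified and fluorescently labelled. Fragments are separated by capillary electrophoresis; signal change is fitted bidirectionally relative to DMSO.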

[14] = ATG_M_19_TRANS: Attagene TRANS-FACTORIAL HepG2 Assay for M19 Transcription Factor (Internal Marker) (AID 2282974); conditions: HepG2 Attagene TRANS-FACTORIAL M19 internal marker reporter
Outline: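 Reporter mRNA induction was measured in transfected HepG2 cells 24 h after dosing. Endpoint fitted upward relative to DMSO and serves as a background control within the multiplexed TRANS panel.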

[15] = target: Oxysterols receptor LXR-beta (Homo sapiens) (UniProt P55055); assay: ATG_LXRb_TRANS: Attagene TRANS-FACTORIAL HepG2 Assay for human Liver X Receptor beta (LXRb) (AID 2282981); conditions: HepG2 Attagene TRANS GAL4-LXRb reporter, mRNA
Sequence of Oxysterols receptor LXR-beta (Homo sapiens) (P55055 whole entry, looked up, the tested form may be a part): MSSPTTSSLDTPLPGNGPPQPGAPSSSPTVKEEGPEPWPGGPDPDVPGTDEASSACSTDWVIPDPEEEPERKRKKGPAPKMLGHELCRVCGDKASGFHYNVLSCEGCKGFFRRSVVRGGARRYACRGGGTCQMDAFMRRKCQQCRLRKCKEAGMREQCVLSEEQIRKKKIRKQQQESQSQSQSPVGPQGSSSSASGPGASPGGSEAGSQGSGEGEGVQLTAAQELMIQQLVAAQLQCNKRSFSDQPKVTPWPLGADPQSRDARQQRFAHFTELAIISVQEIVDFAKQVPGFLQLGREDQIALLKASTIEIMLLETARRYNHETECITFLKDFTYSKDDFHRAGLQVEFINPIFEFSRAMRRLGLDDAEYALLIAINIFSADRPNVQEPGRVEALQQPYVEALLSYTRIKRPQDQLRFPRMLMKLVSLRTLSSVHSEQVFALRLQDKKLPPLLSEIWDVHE
Outline: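 After 24 h of chemical treatment, transfected HepG2 cells yield total RNA; reporter cDNA is PCR-amplified, FAM-labelled, HpaI-cut and run on capillary electrophoresis. Signal reflects chimeric LXRb-Gal4 activity on GAL4-UAS reporters.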

[16] = target: Oxysterols receptor LXR-alpha (Homo sapiens) (UniProt Q13133); assay: ATG_LXRa_TRANS: Attagene TRANS-FACTORIAL HepG2 Assay for human Liver X Receptor alpha (LXRa) (AID 2282980); conditions: HepG2 Attagene TRANS reporter, LXRa transactivation
Sequence of Oxysterols receptor LXR-alpha (Homo sapiens) (Q13133 whole entry, looked up, the tested form may be a part): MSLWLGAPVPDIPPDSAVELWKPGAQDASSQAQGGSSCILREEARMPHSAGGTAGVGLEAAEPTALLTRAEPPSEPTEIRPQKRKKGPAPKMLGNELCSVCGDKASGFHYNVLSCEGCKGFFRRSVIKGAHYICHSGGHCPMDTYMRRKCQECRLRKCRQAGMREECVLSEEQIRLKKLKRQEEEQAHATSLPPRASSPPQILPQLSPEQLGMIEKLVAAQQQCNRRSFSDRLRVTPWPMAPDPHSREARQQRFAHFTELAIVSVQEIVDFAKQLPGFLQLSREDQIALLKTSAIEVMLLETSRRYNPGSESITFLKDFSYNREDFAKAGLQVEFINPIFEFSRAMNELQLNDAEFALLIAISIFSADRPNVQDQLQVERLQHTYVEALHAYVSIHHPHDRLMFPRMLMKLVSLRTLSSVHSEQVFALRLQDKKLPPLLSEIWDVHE
Outline: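 HepG2 cells transiently transfected with GAL4-UAS reporter units for chimeric NR-Gal4 proteins, exposed to chemicals for 24 h. Reporter mRNA quantified by RT-PCR and capillary electrophoresis; gain of signal fitted relative to DMSO.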

[17] = target: Hepatocyte nuclear factor 4-alpha (Homo sapiens) (UniProt P41235); assay: ATG_HNF4a_TRANS: Attagene TRANS-FACTORIAL HepG2 Assay for human Hepatocyte Nuclear Factor 4 alpha (HNF4a) (AID 2282982); conditions: HepG2 HNF4a transactivation reporter, mRNA readout
Outline: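 Multiplexed reporter assay: transfected HepG2, 24 h exposure, total RNA → oligo(dT) RT → PCR → 6-FAM extension → HpaI digest → CE fluorescence. DMSO = negative control.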

[18] = target: Estrogen-related receptor gamma (Homo sapiens) (UniProt P62508); assay: ATG_ERRg_TRANS: Attagene TRANS-FACTORIAL HepG2 Assay for human Estrogen-Related Receptor gamma (ERRg) (AID 2282977); conditions: HepG2 Attagene TRANS reporter, ERRg transactivation;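 further: hits increase reporter signal over DMSO so potencies reflect activators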
Sequence of Estrogen-related receptor gamma (Homo sapiens) (P62508 whole entry, looked up, the tested form may be a part): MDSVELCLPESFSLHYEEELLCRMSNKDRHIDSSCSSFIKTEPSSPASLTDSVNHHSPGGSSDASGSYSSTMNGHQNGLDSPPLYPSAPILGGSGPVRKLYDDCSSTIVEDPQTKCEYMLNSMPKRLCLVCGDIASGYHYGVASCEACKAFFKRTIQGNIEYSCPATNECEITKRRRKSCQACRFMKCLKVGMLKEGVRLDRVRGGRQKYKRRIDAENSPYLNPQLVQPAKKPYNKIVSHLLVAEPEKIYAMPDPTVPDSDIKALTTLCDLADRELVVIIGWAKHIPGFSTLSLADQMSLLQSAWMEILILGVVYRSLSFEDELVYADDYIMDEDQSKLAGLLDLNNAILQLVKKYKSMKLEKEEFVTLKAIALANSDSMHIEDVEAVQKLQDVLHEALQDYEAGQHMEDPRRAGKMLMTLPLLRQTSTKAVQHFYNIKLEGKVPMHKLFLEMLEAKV
Outline: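 Readout: fluorescent reporter-mRNA fragments resolved by capillary electrophoresis after RT-PCR and HpaI cut. Cells: transiently transfected HepG2 carrying GAL4-UAS reporters driven by exogenous NR-Gal4 chimeras, dosed 24 h. Activity fitted upward relative to DMSO baseline.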

[19] = ATG_M_06_TRANS: Attagene TRANS-FACTORIAL HepG2 Assay for M06 Transcription Factor (Internal Marker) (AID 2282983); conditions: HepG2 Attagene TRANS M06 internal marker reporter
Outline: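 mRNA levels of a reporter transcript, quantified as FAM fluorescence on capillary electrophoresis, served as readout. HepG2 cells expressing exogenous GAL4-chimera reporter constructs were exposed for 24 h. Gain of signal over DMSO was evaluated.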

[20] = target: Glucocorticoid receptor (Homo sapiens) (UniProt P04150); assay: ATG_GR_TRANS: Attagene TRANS-FACTORIAL HepG2 Assay for human Glucocorticoid Receptor (GR) (AID 2282978); conditions: HepG2 Attagene TRANS GR reporter, mRNA transcription;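 further: activators score as hits since higher reporter transcript over DMSO is fitted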
Outline: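 Reporter transcript levels, detected by fluorescence after RT-PCR and capillary electrophoresis, served as the endpoint. HepG2 cells bearing transfected GAL4-UAS reporters responsive to NR-GAL4 chimeras were incubated with compound 24 h; DMSO defined baseline.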

Measured: AC50

CCOC(=O)N1CCC(=C2c3ccc(Cl)cc3CCc3cccnc32)CC1
active: [1] 8.84 µM | [3] 1.37 µM | [11] 15.6 µM
not listed: [14] | [15] | [16] | [17] | [18] | [19] | [20]
inactive: all other assays above

Nc1ncn([C@@H]2O[C@H](CO)[C@@H](O)[C@H]2O)c(=O)n1
not listed: [6] | [8] | [9] | [16] | [17] | [18] | [19] | [20]
inactive: all other assays above

O=C1C(N(CO)C(=O)NCO)N(CO)C(=O)N1CO (stereo unspecified)
not listed: [6] | [9] | [15] | [18] | [19] | [20]
inactive: all other assays above

C1=Cc2ccccc2C1
active: [5] 65.8 µM
not listed: [6] | [9] | [10] | [11] | [14] | [20]
inactive: all other assays above

CCCCC(CC)COC(=O)c1ccccc1 (stereo unspecified)
active: [5] 34.6 µM
not listed: [6] | [8] | [9] | [15] | [16] | [17] | [18] | [19]
inactive: all other assays above

NCCCN1CCN(CCCN)CC1
inactive: [1] | [2] | [3] | [4] | [5] | [7] | [14] | [10] | [12] | [13]

O=C(O)CCCC[C@@H]1SC[C@@H]2NC(=O)N[C@@H]21
not listed: [8] | [9] | [11] | [14] | [16] | [17] | [18] | [19]
inactive: all other assays above

N#CCc1ccc(Cl)cc1Cl
not listed: [6] | [8] | [9] | [11] | [16] | [18] | [20]
inactive: all other assays above

Nc1ccc(N)c(Cl)c1
active: [3] 33.4 µM | [5] 25.5 µM
inactive: [1] | [2] | [4] | [7] | [14] | [9] | [17] | [11] | [13]

C(=CC=Nc1ccccc1)C=CNc1ccccc1
not listed: [6] | [16] | [18] | [20]
inactive: all other assays above

CCCCCCCCCCCCCOP(=O)(O)O
inactive: [1] | [2] | [3] | [4] | [5] | [7] | [14] | [15] | [12] | [13]

CCCCC(CC)COC(=O)c1ccccc1O (stereo unspecified)
active: [5] 50 µM
not listed: [8] | [9] | [14] | [15] | [16] | [18]
inactive: all other assays above

ON(Cc1ccccc1)Cc1ccccc1
inactive: [1] | [2] | [3] | [4] | [5] | [7] | [14] | [15] | [10] | [13]

CCC(C)(C)C1CCCCC1OC(C)=O (stereo unspecified)
not listed: [9] | [14] | [15] | [16] | [17] | [18] | [20]
inactive: all other assays above

CC(=O)C=CC1C(C)=CCC(C)C1(C)C (stereo unspecified)
not listed: [6] | [9] | [12] | [14] | [15] | [16]
inactive: all other assays above

Cc1cccc(N(C)C(=S)Oc2ccc3ccccc3c2)c1
active: [2] 9.03 µM | [3] 1.11 µM | [5] 3.78 µM | [11] 44.1 µM
not listed: [6] | [14] | [15] | [16] | [18]
inactive: all other assays above

CC(C)=CCCC(C)C=O (stereo unspecified)
active: [3] 32 µM
not listed: [6] | [8] | [18] | [19] | [20]
inactive: all other assays above

Nc1ccc2cc3ccccc3cc2c1
active: [5] 6.94 µM
not listed: [6] | [9] | [14] | [16] | [17] | [18]
inactive: all other assays above

CC(C)(C)c1ccc(N)cc1
not listed: [9] | [16] | [18] | [19]
inactive: all other assays above

COC(=O)c1cc(Cl)ccc1[N+](=O)[O-]
not listed: [6] | [8] | [9] | [11] | [15] | [16] | [17] | [18]
inactive: all other assays above

CCC(C)OC(=O)c1ccc(O)cc1 (stereo unspecified)
active: [3] 62.7 µM | [5] 0.75 µM
not listed: [8] | [9] | [14] | [17]
inactive: all other assays above
